Counter-ions that a name gives are not always drawn. ± gives the standard deviation of the averaged measurements. In all, about 2,000 compounds were measured (“relative cell viability vs DMSO, compound + 0.2 uM CuET”: median about 1, lowest 2% from about 0.25 on). The sample as a whole holds a higher share of the lowest values than the screen did.
Test system: TE10
Test: relative cell viability vs DMSO, compound + 0.2 uM CuET (fraction); TE10 is an esophageal squamous carcinoma line; higher = less cytotoxic
Conditions: 2 µM; co-treatment: CuET (bis(diethyldithiocarbamate)copper) 0.2 uM; 48 h
Protocol: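 TE10 ESCC cells (1,000/well, 384-well plates) were treated with Selleck bioactive library compounds at 2 uM combined with 0.2 uM CuET (copper diethyldithiocarbamate) for 48 h. Viability was read by CellTiter-Glo and expressed relative to DMSO wells. Two technical replicates (A, B).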

| SMILES | relative cell viability |
| --- | --- |
| COc1cc2c(cc1NS(=O)(=O)c1ccc(Br)cc1C)n(C)c(=O)n2C | 1.17 ± 0.15 |
| CCCC(=O)Nc1cccc(NC(=O)c2ccccc2Br)c1 | 1.01 ± 0.16 |
| O=C(O)CCNc1cc(N2CCc3ccccc3CC2)nc(-c2ccccn2)n1 | 0.765 ± 0.0059 |
| CNc1nc(Nc2cnn(C3CCN(C4COC4)CC3F)c2Cl)ncc1C(F)(F)F (stereo not drawn) | 1.195 ± 0.0015 |
| Nc1cccc(-c2cc3c(Oc4cccc(O)c4)ncnc3[nH]2)c1 | 0.976 ± 0.062 |
| c1cc(-c2cnn3cc(-c4ccc(N5CCNCC5)cc4)cnc23)c2cccnc2c1 | 0.182 ± 0.0055 |
| COc1ccc(-c2cnc3c(-c4cccc5ncccc45)cnn3c2)cc1 | 1.17 ± 0.13 |
| CC(C)Oc1ccc(-c2cnc3c(-c4ccnc5ccccc45)cnn3c2)cc1 | 1.15 ± 0.088 |
| Cc1c(C(=O)Nc2ccc(N3C[C@@H](C)O[C@@H](C)C3)nc2)cccc1-c1ccc(OC(F)(F)F)cc1 [LDE225 (NVP-LDE225,Erismodegib)] | 0.714 ± 0.081 |
| CNc1ncnc2c1ncn2[C@@H]1O[C@H](CO)[C@@H](O)[C@H]1O [N6-methyladenosine (m6A)] | 1.06 ± 0.23 |
| COc1nc(N)nc2c1ncn2[C@@H]1O[C@H](CO)[C@@H](O)[C@@H]1O [Nelarabine] | 1.21 ± 0.043 |
| COc1ccc(C[C@H](N)C(=O)N[C@H]2[C@@H](O)[C@H](n3cnc4c(N(C)C)ncnc43)O[C@@H]2CO)cc1 [Puromycin 2HCl] | 0.249 ± 0.0061 |
| Nc1nonc1C(=Nc1ccc(F)c(Cl)c1)NO | 1.15 ± 0.14 |
| O=C(Nc1cc2cc[nH]c2cn1)c1ccccc1 | 0.3986 ± 0.0004 |
| CS(=O)(=O)N1CCN(Cc2cc3nc(-c4cccc5[nH]ncc45)nc(N4CCOCC4)c3s2)CC1 | 0.68 ± 0.0074 |
| COc1ccc(-c2nc(N3CCOCC3)c3sc(CN(C)c4ncc(C(=O)NO)cn4)cc3n2)cn1 | 0.1569 ± 0.00068 |
| Cc1c(CN2CCN(C(=O)[C@H](C)O)CC2)sc2c(N3CCOCC3)nc(-c3cnc(N)nc3)nc12 | 0.495 ± 0.091 |
| NCCCC[C@@H]1NC(=O)[C@@H](Cc2ccc(O)cc2)NC(=O)[C@H](CC(=O)O)NC(=O)CNC(=O)[C@H](CCCN=C(N)N)NC1=O [Cyclo(RGDyK)] | 1.19 ± 0.27 |
| O=C(O)c1ccc(N2C(=O)C(=Cc3ccc(-c4ccc([N+](=O)[O-])cc4)o3)C=C2c2ccccc2)cc1 | 1.1 ± 0.22 |
| Cc1cc(C)cc(C(=O)NOCCCCCC(=O)NO)c1 | 0.23 ± 0.02 |
| O=C(CCCCCCC(=O)Nc1ccccc1)NO [Vorinostat (SAHA, MK0683)] | 0.473 ± 0.055 |
| Cc1cc(Cl)ccc1OCCCC(=O)NO [Droxinostat] | 0.997 ± 0.063 |
| C[C@H](O)[C@H](O)[C@@H](O)[C@@H](O)C=O [L-(+)-Rhamnose Monohydrate] | 1.15 ± 0.046 |
| CC(NC(=O)Cc1cc(F)cc(F)c1)C(=O)NC(C(=O)OC(C)(C)C)c1ccccc1 (stereo not drawn) | 1.23 ± 0.04 |

| SMILES | relative cell viability |
| --- | --- |
| CN(CCOc1ccc(CC2SC(=O)NC2=O)cc1)c1ccccn1 (stereo not drawn) [Rosiglitazone maleate] | 1.12 ± 0.081 |
| CN(CCOc1ccc(CC2SC(=O)NC2=O)cc1)c1ccccn1 (stereo not drawn) [Rosiglitazone] | 1.04 ± 0.052 |
| CN(CCOc1ccc(CC2SC(=O)NC2=O)cc1)c1ccccn1 (stereo not drawn) [Rosiglitazone HCl] | 1.06 ± 0.062 |
| COC(=O)C1=C(C#N)NC(C)=C(C(=O)OC(C)C)C1c1cccc([N+](=O)[O-])c1 (stereo not drawn) [Nilvadipine] | 1.11 ± 0.1 |
| O=C(Nc1cccc2cccnc12)c1ccc(N2C(=O)C3C4C=CC(C4)C3C2=O)cc1 (stereo not drawn) [IWR-1-endo] | 0.994 ± 0.1 |
| Cc1ccc(S(=O)(=O)c2ccc([N+](=O)[O-])o2)cc1 | 0.175 ± 0.0036 |
| NC(=O)N/N=C/c1ccc([N+](=O)[O-])o1 [Nitrofural] | 1.3 ± 0.033 |
| Nc1ccc(S(=O)(=O)Nc2ncccn2)cc1 [Sulfadiazine] | 1.03 ± 0.045 |
| CNS(=O)(=O)CCc1ccc2[nH]cc(C3CCN(C)CC3)c2c1 [Naratriptan] | 1.2 ± 0.1 |
| CCN(CCO)CCCOc1ccc2c(Nc3cc(CC(=O)Nc4cccc(F)c4)[nH]n3)ncnc2c1 [Barasertib (AZD1152-HQPA)] | 1.25 ± 0.26 |
| CCCC[C@@H](C=O)NC(=O)[C@H](CC(C)C)NC(=O)OCc1ccccc1 [Calpeptin] | 1.12 ± 0.036 |
| CC(C)C[C@@H](C=O)NC(=O)[C@H](CC(C)C)NC(=O)[C@H](CC(C)C)NC(=O)OCc1ccccc1 | 0.223 ± 0.006 |
| CC(NC(=O)C(Cc1ccccc1)NC(=O)OCc1ccccc1)C(=O)CF (stereo not drawn) | 1.14 ± 0.028 |
| C[C@]12CCC(=O)C=C1[C@@H]1C[C@@H]1[C@H]1[C@@H]3[C@@H]4C[C@@H]4[C@@]4(CCC(=O)O4)[C@@]3(C)CC[C@@H]12 [Drospirenone] | 0.77 ± 0.4 |
| COC(=O)[C@H](Cc1ccccc1)NC(=O)[C@@H](N)CC(=O)O [Aspartame] | 1.09 ± 0.034 |
| CC(=O)NC(Cc1ccc(O)cc1)C(=O)NC(CCCN=C(N)N)C(=O)NC(Cc1ccccc1)C(N)=O (stereo not drawn) | 0.977 ± 0.19 |
| CC(C)c1nc(CN(C)C(=O)N[C@@H](CCN2CCOCC2)C(=O)N[C@H](CC[C@H](Cc2ccccc2)NC(=O)OCc2cncs2)Cc2ccccc2)cs1 [Cobicistat (GS-9350)] | 0.957 ± 0.025 |
| COc1ccc(C[C@H](NC(=O)[C@H](C)NC(=O)CN2CCOCC2)C(=O)N[C@@H](Cc2ccccc2)C(=O)[C@@]2(C)CO2)cc1 | 0.198 ± 0.0095 |
| COC[C@H](NC(=O)c1cnc(C)s1)C(=O)N[C@@H](COC)C(=O)N[C@@H](Cc1ccccc1)C(=O)[C@@]1(C)CO1 [Oprozomib (ONX 0912)] | 0.182 ± 0.0023 |
| CC(C)CC(CC(=O)NO)C(=O)N[C@@H](Cc1ccc2ccccc2c1)C(=O)N[C@@H](C)C(=O)NCCN (stereo partly drawn) | 1.19 ± 0.051 |
| O=C(Cc1ccc(-c2ccc(OCCN3CCOCC3)cc2)cn1)NCc1ccccc1 | 0.827 ± 0.037 |
| CC(C)C[C@H](NC(=O)[C@H](CCc1ccccc1)NC(=O)CN1CCOCC1)C(=O)N[C@@H](Cc1ccccc1)C(=O)N[C@@H](CC(C)C)C(=O)[C@@]1(C)CO1 [Carfilzomib (PR-171)] | 0.198 ± 0.019 |
| CC(C)C[C@H](NC(=O)[C@H](Cc1ccccc1)NC(=O)c1cnccn1)B(O)O [Bortezomib (PS-341)] | 0.348 ± 0.058 |
| Cc1c(-c2ccnn2C)cc(C(=O)NCc2ccc(S(C)(=O)=O)cn2)c(=O)n1-c1cccc(C(F)(F)F)c1 [Alvelestat (AZD9668)] | 0.993 ± 0.044 |

Source: the supplement of paper PMC10670038
